The results in this text go back to PubChem BioAssay AID504329 (Southern Research Specialized Biocontainment Screening …, 2011).

The inhibition is the change of the read-out against control, counted positive when it falls.

Structures are written as SMILES. In all, about 340,000 compounds went through this assay and about 1,000 (0.29%) were called active. These entries were drawn from the full list. Potency and affinity values are given separately. Values without a mark were called inactive. No stated cut-off is given here; in the data, inconclusive means inhibition above about 27% without an active follow-up result; inactive means below that.

The assay can be described thus: NS1A inhibition, H1N1 influenza, cell based functional assay (AID 504329). Particulars: percent inhibition, at 12.5 µM, stronger effect = higher value.
With `CCN(C(=O)COC(=O)Cc1c[nH]c2ccccc12)C1CCS(=O)(=O)C1` (configuration not stated), the inhibition is 2.01%.
As to `Cc1ccc(NC(=O)CSc2nc3ccccc3c(=O)[nH]2)cc1[N+](=O)[O-]`, the inhibition is 5.04%.
The value for `COc1ccccc1NC(=O)NNC(=O)CCc1ccccc1` was -10.3%; that for `COc1ccc(NC(=S)N(CCCN2CCOCC2)Cc2cn(C)c3ccccc23)cc1OC` was 2.8%; that for `COc1ccc(OCc2nnc(SCc3ccc(C(=O)O)cc3)o2)cc1` was 5.27%.
Turning to `O=C(NC1CCCC1)C(c1ccc(F)cc1)N(C(=O)c1csnn1)c1ccccc1F` (configuration not stated), the inhibition was -6.01%.
For `Cn1cc(CN2CCC(n3nccc3NC(=O)CCCc3ccccc3)CC2)cn1` the value was -14%; for `COc1ccc(-c2cc(C(=O)NCCN3CCOCC3)c3ccccc3n2)cc1OC`, 23%; for `O=C(CSc1nnc(Nc2ccccc2)s1)Nc1cccc(S(=O)(=O)N2CCCCC2)c1`, -4.99%.
For `CS(=O)(=O)Nc1ccccc1C(=O)OCC(=O)N1CCC(c2ccccc2)=N1` the value was -6.95%; for `Cc1ccc(S(=O)(=O)CCC(=O)Nc2nc(-c3ccccn3)cs2)cc1`, 7.88%.
Take `O=C(CCS(=O)(=O)c1ccccc1)Nc1nc(-c2cccs2)cs1`: the inhibition is -56.6%.
The value for `O=C(CCS(=O)(=O)c1ccccc1)Nc1nc(-c2ccc(F)cc2)cs1` was -4.12%; that for `O=C(CCS(=O)(=O)c1ccc(F)cc1)Nc1nc(-c2ccncc2)cs1` was -5.43%.
With `CC(C)Oc1ccc(S(=O)(=O)N2CCCCC2)cc1NC(=O)CN1C(=O)NC(C)(C2CC2)C1=O` (configuration not stated), the inhibition was -3.52%.
The value for `O=C(C1CCN(S(=O)(=O)c2ccccc2)CC1)N1CCCCCC1` was 12.9%.
For `CC(C)(C)C(=O)CSc1nc2ncc(Br)cc2[nH]1` the value was 0.51%; for `Cc1ccc(NC(=O)c2cn(-c3cccc(C)n3)cn2)cc1`, -6.72%; for `Cc1cccc(-n2cnc(C(=O)N/N=C/c3ccccc3)c2)n1`, -4.63%.
For `C/C(=N/NC(=O)c1cn(-c2cccc(C)n2)cn1)c1ccc(C)cc1` the value was 3.85%.
Turning to `COC(=O)c1ccc(NC(=O)c2cn(-c3cccc(C)n3)cn2)cc1`, the inhibition was -7.7%.
Regarding `COc1ccc(OC)c(NC(=O)COC(=O)[C@H](Cc2ccccc2)NC(=O)c2ccco2)c1`, the inhibition is -3.78%.
`O=C(c1ccc(Cn2c(=S)[nH]c3ccc(N4CCOCC4)cc3c2=O)cc1)N1CCN(c2ccc(F)cc2)CC1`: the inhibition is -6.32%.
On to `COc1cc(CN(C)C)cc(C=O)c1O`, for which the inhibition is 1.87%.
The value for `Nc1nc2cc(Br)ccc2o1` was -24.5%; that for `COc1cc(C(C)=O)ccc1OCC(=O)Nc1cc(Cl)ccc1-n1cncn1` was -5.4%; that for `O=C(NCC(=O)N(c1ccc(F)cc1)C(C(=O)NC1CCCC1)c1cccnc1)c1cccs1` (configuration not stated) was -7.6%.
The value for `O=C(CN1C(=O)c2cccnc2Oc2ccc(Cl)cc21)N1CCCC1` was -12.6%; that for `O=C1c2ccccc2CN1CCNS(=O)(=O)c1ccc2ccccc2c1` was 0.05%.
With `CCN(Cc1nc2cc(Cl)ccc2c(=O)[nH]1)C(=O)c1cc2c(s1)CCCCC2`, the inhibition is -9.24%.
As for `CC1(C(=O)NCc2cc(F)cc(C(F)(F)F)c2)C=CC2(CCCCC2)N1C(=O)c1ccccc1` (configuration not stated), the inhibition is -9.29%.
With `CS(=O)(=O)N(CC(=O)NCC1CCCO1)Cc1ccc(Cl)cc1` (configuration not stated), the inhibition was -3.33%.
For `O=C(NNc1c2ccccc2nc2ccccc12)c1ccccc1Cl`, the inhibition is -1.62%.
For `O=C(NNc1c2ccccc2nc2ccccc12)c1ccccc1O` the value was -2.01%; for `Cc1cccc(C)c1NC(=O)CN(C)C(=O)C(c1ccccc1)c1ccccc1`, -4.5%.
The value for `COc1ccc(COC(=O)CCS(=O)(=O)c2ccc(C)cc2)cc1F` was -5.19%; that for `CN(C)CCNc1ccc(CO)c2oc3ccc(O)cc3c(=O)c12` was 2.86%; that for `CN(C)CCNc1ccc(CO)c2sc3ccc(O)cc3c(=O)c12` was 21.9%.
The value for `CCN(CC)CCCNc1ccc2ncn3c4ccc(O)cc4c(=O)c1c23` was 18.1%.
On to `CCN(CC)CCNc1ccc(CO)c2sc3ccccc3c(=O)c12`, for which the inhibition was -1.15%.
For `CCOC(=O)N1CCN(C(=O)CN(C)S(=O)(=O)c2ccc3c(c2)c(=O)n(C)c(=O)n3C)CC1` the value was 1.25%; for `CCn1nc(C)c(/C=N\NC(=O)c2cccc(OC)c2)c1C`, -6.26%.
In the case of `O=C(Nc1cccnc1)C1CCN(S(=O)(=O)c2cccc3nonc23)CC1`, the inhibition was 7.53%.
Consider `CCOc1cc(/C=C2\SC(=S)N(Nc3ccccc3)C2=O)ccc1O`, for which the inhibition is -19.7%.
The value for `COc1cc(/C=C2\SC(=S)N(Nc3ccccc3)C2=O)ccc1O` was 16.4%.
The value for `N#CC1=C2SCCN2C(=O)C(C#N)C12CCCCC2` (configuration not stated) was -0.17%; that for `Cc1cc(C)c2oc(=O)cc(CN3CCN(Cc4ccccc4)CC3)c2c1` was 0.54%.
In the case of `COc1cccc(-n2c(SCC(=O)NCc3cccs3)nc3ccccc3c2=O)c1`, the inhibition is 0.54%.
For `O=C(c1ccc(F)cc1)N1CCC(C(=O)N2CCN(S(=O)(=O)c3cccc(Cl)c3)CC2)CC1`, the inhibition was -5.53%.
The value for `CCOCCc1nnc(NC(=O)CN2C(=O)c3ccccc3C2=O)s1` was -7.03%; that for `CN(C)c1ncc(C2=C(Cl)C(=O)C(N3CCCC3)=C(Cl)C2=O)s1` was 8.59%; that for `CN1CCN(C2=C(Cl)C(=O)C(c3cnc(N4CCCCC4)s3)=C(Cl)C2=O)CC1` was 18.9%.
For `COc1ccc(C(=O)C2CN(C)CC2c2ccc(Cl)cc2)cc1` (configuration not stated) the value was -2.24%; for `CN1CC(C(=O)c2ccc(Cl)cc2)C(c2ccccc2)C1` (configuration not stated), -3.51%; for `O=[N+]([O-])c1ccc2nc(N3CCCC3)sc2c1`, -13.2%.
For `COc1cc(Cl)c(C)cc1N1C(=O)CN(Cc2ccccc2)C1=S` the value was -3.41%; for `O=C(COc1cc(F)ccc1[N+](=O)[O-])Nc1ccc(N2CCOCC2)cc1`, 6.79%.
For the compound `Cc1ccc(S(=O)(=O)N2CC(O)C[C@H]2C(=O)OCC(=O)N2CCN(c3ccc(F)cc3)CC2)cc1C` (some centres not stated), the inhibition was -4.2%.
Consider `COc1ccc(NC(=O)CNCCC2=CCCCC2)cc1`, for which the inhibition was -5.53%.
The value for `CC(=O)Nc1ccc(NC(=O)COC(=O)C2CCCCC2)cc1` was -9.9%.
For the compound `CN1CCN(c2ccc(NC(=O)COc3ccccc3[N+](=O)[O-])cc2)CC1`, the inhibition is 0.13%.
The value for `O=C(CNCCC1=CCCCC1)Nc1ccccc1N1CCCCCC1` was -4.99%; that for `NS(=O)(=O)c1ccc(NC(=O)COC(=O)C2CCCCC2)cc1` was -11.2%; that for `Cc1ccc(S(=O)(=O)N2CC(O)C[C@H]2C(=O)OCC(=O)Nc2ccc(N3CCOCC3)cc2)cc1C` (some centres not stated) was -8.01%.
The value for `COCc1cc(=O)[nH]c(SCC(=O)N2CCOCC2)n1` was -7.79%; that for `CC(=O)NC(CC(=O)OCC(=O)N1CCN(S(=O)(=O)c2ccc(Cl)cc2)CC1)c1ccccc1` (configuration not stated) was -16.1%; that for `COCCN(C(=O)CSc1nnc(-c2ccncc2)n1C)c1c(N)n(CC(C)C)c(=O)[nH]c1=O` was -15.9%.
For `CCSc1oc(-c2ccco2)nc1S(=O)(=O)c1ccc(F)cc1` the value was 5.79%; for `c1ccc(COc2ccccc2CNC2CCCC2)cc1`, 0.14%.
In the case of `O=C(/C=C/c1ccc(Cl)cc1)NCCCN1CCOCC1`, the inhibition was -7.22%.
Turning to `CCC(Sc1nc2cc(OC)c(OC)cc2c(=O)n1CCc1ccc(OC)c(OC)c1)C(=O)NCCOC` (configuration not stated), the inhibition is 7.7%.
Consider `COc1ccc(Cn2c(CCC(=O)NCc3ccco3)nc3cccnc32)cc1`, for which the inhibition was 0.67%.
For `CCc1nnc(NC(=O)c2cc(-c3ccncc3)nc3ccccc23)s1`, the inhibition is -12.1%.
For `Cc1ccc(N(C(=O)c2csnn2)C(C(=O)NC(C)(C)C)c2cccnc2)cc1` (configuration not stated) the value was -8.33%.
The value for `CC1CN(c2ccc([N+](=O)[O-])c(NCCOc3ccccc3)c2)CCN1` (configuration not stated) was 4.39%; that for `CC1CN(c2ccc([N+](=O)[O-])c(NCCOc3ccc(Cl)cc3)c2)CC(C)N1` (configuration not stated) was 20.5%; that for `COCCN1C(=O)N[C@@H](CCc2ccccc2)[C@@H](C(=O)OC)[C@H]1C` was -8.6%.
In the case of `COc1ccccc1NC(=O)CSc1nnc(CNC(=O)c2cccs2)o1`, the inhibition is -6.38%.
The value for `O=C(Cn1cnc(S(=O)(=O)N2CCCCC2)c1)Nc1ccc(OC(F)(F)F)cc1` was 2.65%.
For `O=S(=O)(Nc1ccc2c(c1)OCCO2)c1c(F)cccc1F` the value was -2%; for `NNc1nc(Nc2ccccc2)nc(Nc2ccccc2)n1`, -2.5%; for `CNc1nc(Cl)nc(Nc2ccccc2)n1`, 6.99%.
For `O=C(CCS(=O)CCC(=O)NCc1ccccc1)NCc1ccccc1` the value was -7.22%.
In the case of `CCN1C(=O)/C(=C/C=C2/Sc3ccccc3N2CCO)SC1=S`, the inhibition is 8.17%.
The value for `CCN1C(=O)/C(=C/C=C2\C=CN(CC)c3ccccc32)SC1=S` was 21%; that for `CC(=O)c1ccc(N2CCN(C(=O)Cc3n[nH]c(=O)c4ccccc34)CC2)cc1` was 2.74%; that for `COc1cccc(CN(C)C(=O)c2cccc(OCc3ccccc3)c2)c1` was 5.5%.
The value for `Cc1cc(OC(C)C(=O)NCCN2CCOCC2)c2c(C)c(C)c(=O)oc2c1` (configuration not stated) was 2.99%; that for `CCOC(=O)/C(N=Nc1c(C)n(C)n(-c2ccccc2)c1=O)=C(/O)c1ccccc1` was 3.43%; that for `Cc1c(N=N/C(C(=O)Nc2ccccc2)=C(/O)c2ccccc2)c(=O)n(-c2ccccc2)n1C` was 12.5%.
The value for `CC(=O)/C(N=Nc1c(C)n(C)n(-c2ccccc2)c1=O)=C(\C)O` was 1.66%.
On to `COC(=O)/C(N=Nc1c(C)n(C)n(-c2ccccc2)c1=O)=C(\C)O`, for which the inhibition is 8.11%.
